Assay outcomes from PubChem.
A selection: hits, their analogues and other compounds. The true share with any hit is near 1.7%.
GSTO1 inh: inhibitors of recombinant GSTO1, primary screen, counter-screen for RBBP9 inhibitor project, biochemical, fluorescence polarization; Glutathione S-transferase omega-1 (Homo sapiens), P78417; activity-based probe fluorescence polarization; inhibition, % at 5.96 µM; 300,000 tested, 1.1% active; AID 1974, 2009;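 active means inhibition above the campaign mean inhibition plus 3 SD, cut at about 35% in these data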;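 further: 0% = GSTO1-1 with DMSO and 100% = wells lacking GSTO1-1 enzyme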
Fam108B counter: mouse Fam108B serine hydrolase inhibitors, primary screen, counter-screen for RBBP9 inhibitor project, biochemical, fluorescence polarization | inhibition, % at 9.51 µM | 300,000 tested, 0.33% active | recombinant Fam108B, FP-Rh probe fluorescence polarization;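 active means inhibition above the screen mean inhibition plus 3 SD, computed separately per campaign, cut at about 18% in these data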;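 further: inhibitors lower polarization as less probe binds the enzyme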
LYPLA1 counter: LYPLA1 inhibitors, primary screen, counter-screen for PME1 inhibitor project, biochemical, fluorescence polarization, FP-Rh probe ABPP; Acyl-protein thioesterase 1 (Homo sapiens), O75608; recombinant LYPLA1; inhibition, % at 5.9 µM; 320,000 tested, 0.16% active;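 active means inhibition above the mean of all tested compounds plus 3 SD, set per campaign, cut at about 14% in these data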;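 further: inhibitors block serine hydrolase probe labeling of LYPLA1 so polarization falls; 0% = enzyme with DMSO and 100% = wells lacking LYPLA1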
Target sequence (O75608 whole entry, looked up): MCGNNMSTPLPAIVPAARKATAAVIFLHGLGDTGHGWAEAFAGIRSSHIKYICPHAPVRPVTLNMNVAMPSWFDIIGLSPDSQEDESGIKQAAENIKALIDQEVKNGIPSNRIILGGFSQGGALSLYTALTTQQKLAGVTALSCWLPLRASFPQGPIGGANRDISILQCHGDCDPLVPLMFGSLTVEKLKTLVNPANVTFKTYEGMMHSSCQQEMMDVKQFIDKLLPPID
LYPLA2 counter: LYPLA2 inhibitors, primary screen, counter-screen for PME1 inhibitor project, biochemical, fluorescence polarization, FP-Rh probe ABPP; Acyl-protein thioesterase 2 (Homo sapiens), O95372; recombinant LYPLA2; inhibition, % at 5.9 µM; 320,000 tested, 0.38% active;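 active means inhibition above the screen-wide mean plus 3 SD, limit set per campaign, cut at about 26% in these data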;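 further: 0% = LYPLA2 with DMSO and 100% = wells lacking LYPLA2 enzyme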
PME-1 inh: PME-1 inhibitors via competitive probe labeling, primary screen, biochemical, fluorescence polarization, FP-Rh probe, HTS. recombinant PME-1. inhibition, % at 5.9 µM. 320,000 tested, 0.53% active. AID 2130, 2009;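 active means inhibition above the campaign mean of all compounds plus 3 SD, cut at about 26% in these data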;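 further: competitive labeling of PME-1 active site by serine hydrolase directed probe; 0% = PME-1 with DMSO and 100% = wells lacking PME-1 enzyme; inhibitors block probe labeling so polarization falls and inhibition rises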
Target sequence (Q9Y570 whole entry, looked up): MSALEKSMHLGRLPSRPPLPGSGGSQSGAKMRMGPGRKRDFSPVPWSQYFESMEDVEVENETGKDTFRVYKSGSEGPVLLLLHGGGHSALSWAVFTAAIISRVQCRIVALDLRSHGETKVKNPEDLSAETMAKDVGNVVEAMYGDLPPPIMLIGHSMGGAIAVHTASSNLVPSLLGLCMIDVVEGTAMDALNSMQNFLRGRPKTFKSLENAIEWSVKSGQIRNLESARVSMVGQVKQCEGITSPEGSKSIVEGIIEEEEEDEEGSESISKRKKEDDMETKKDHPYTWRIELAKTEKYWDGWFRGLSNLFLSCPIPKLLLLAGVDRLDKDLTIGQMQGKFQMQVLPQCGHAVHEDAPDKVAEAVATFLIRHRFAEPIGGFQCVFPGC
PAD4 inh: human PAD4 inhibitors, primary screen, biochemical, fluorescence polarization, 1536-well format; 330,000 tested, 0.41% active; inhibition, % at 6.36 µM; recombinant PAD4, RCA probe fluorescence polarization; AID 485272, 2010;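 active means percent inhibition above a cutoff equal to the mean of all tested compounds plus 3 SD, cut at about 15% in these data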;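 further: 0% = PAD4 with RCA probe and DMSO and 100% = probe without PAD4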
Fam108b confirm: mouse Fam108b serine hydrolase inhibitors, confirmation, counter-screen for RBBP9 inhibitor project, biochemical, fluorescence polarization, triplicate; inhibition, % at 9.51 µM; shares compounds with Fam108B counter; recombinant Fam108b, FP-Rh probe fluorescence polarization; 930 tested, 44% active; AID 1978, 2009;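 active means inhibition above a limit from the primary screen, the mean over all compounds plus 3 SD, cut at about 19% in these data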;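 further: 0% = median of active Fam108b wells and 100% = catalytically dead S170A mutant; inhibitors free the probe so polarization falls as inhibition rises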
GSTO1 confirm: GSTO1 inhibitor hit confirmation, counter-screen for RBBP9 inhibitor project, biochemical, fluorescence polarization, triplicate. inhibition, % at 5.96 µM. 2,400 tested, 54% active. AID 2176, 2009. shares compounds with GSTO1 inh. recombinant GSTO1, probe fluorescence polarization;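 active means inhibition above the primary screen's cutoff, its mean inhibition plus 3 SD, cut at about 35% in these data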;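 further: loss of polarization as inhibitors block binding of rhodamine sulfonate ester activity probe; 0% = GSTO1 with DMSO and 100% = wells lacking GSTO1 enzyme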
LYPLA2 confirm: LYPLA2 inhibitors, retest, confirmation, counter-screen for PME1 inhibitor project, biochemical, fluorescence polarization, FP-Rh probe ABPP. shares compounds with LYPLA2 counter. inhibition, % at 5.9 µM. recombinant LYPLA2. AID 2232, 2010. 1,100 tested, 72% active;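 active means mean inhibition across replicates above the hit cutoff set in the primary screen, cut at about 26% in these data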;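 further: blocked labeling of the enzyme by serine hydrolase FP-Rh probe lowers polarization; 0% = enzyme with DMSO and 100% = wells lacking LYPLA2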
PAD4 confirm: human PAD4 inhibitors, confirmation, biochemical, fluorescence polarization; shares compounds with PAD4 inh; recombinant PAD4, RCA probe fluorescence polarization; inhibition, % at 6.36 µM; 1,200 tested, 28% active; AID 488796, 2010;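 active means mean inhibition across replicates above the hit cutoff set by the earlier primary screen, cut at about 15% in these data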;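 further: inhibitors block active-site labeling by the probe so polarization falls; 0% = PAD4 with probe and DMSO and 100% = probe without PAD4 enzyme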
The depositor's hits bear a star.

Results for O=C(NC1CCCN(Cc2ccccc2F)C1)c1cccs1 (centres undefined) ?
GSTO1 inh: -3; Fam108B counter: 0; LYPLA1 counter: 1; LYPLA2 counter: 2; PME-1 inh: 1; PAD4 inh: -7

Results for Nc1c(S(=O)(=O)O)cc(NC(=O)c2ccccc2)c2c1C(=O)c1ccccc1C2=O ?
GSTO1 inh: 41*; Fam108B counter: 53*; LYPLA1 counter: 14; LYPLA2 counter: 16; PME-1 inh: 54*; PAD4 inh: 4; Fam108b confirm: 50*; GSTO1 confirm: 63*

Results for CCCCOP(=O)(OCCCC)C1(NS(=O)(=O)c2ccccc2)C=CC(=O)c2ccccc21 (centres undefined) ?
GSTO1 inh: 50*; Fam108B counter: -2; LYPLA1 counter: -9; LYPLA2 counter: -10; PME-1 inh: 9; PAD4 inh: -21; GSTO1 confirm: 18

What do the screens show for `CC(=O)NC1=C(Nc2ccc(N(C)C)cc2)C(=O)c2ccccc2C1=O`?
GSTO1 inh: 46*; Fam108B counter: 2; LYPLA1 counter: -2; LYPLA2 counter: -2; PME-1 inh: -1; PAD4 inh: 17*; GSTO1 confirm: 5; PAD4 confirm: -7

Results for O=C(NCCN1CCN(c2ccccc2)CC1)c1cccc(Cl)c1 ?
GSTO1 inh: 0; Fam108B counter: 1; LYPLA1 counter: -1; LYPLA2 counter: 2; PME-1 inh: -3; PAD4 inh: -3

Results for COc1ccc(CCNC(=O)CCOc2ccc(C)cc2)cc1OC ?
GSTO1 inh: 4; Fam108B counter: 4; LYPLA1 counter: 2; LYPLA2 counter: 2; PME-1 inh: 3; PAD4 inh: 7

How did COc1ccc(CCNC(=O)C2CCN(C(=O)c3ccc(Br)cc3)CC2)cc1 do in these assays?
GSTO1 inh: 10; Fam108B counter: 4; LYPLA1 counter: 5; LYPLA2 counter: 10; PME-1 inh: -4; PAD4 inh: 2

Results for N#Cc1sc2nc(-c3ccccc3)cc(-c3ccco3)c2c1N ?
GSTO1 inh: 66*; Fam108B counter: 11; LYPLA1 counter: -6; LYPLA2 counter: 2; PME-1 inh: 16; PAD4 inh: 46*; GSTO1 confirm: 78*; PAD4 confirm: 116*

What do the screens show for `COC(=O)CCC(=O)OC1(C)C(=O)C2=CN(Cc3ccccc3)C(c3ccc(OC)cc3)=CC2=C(Br)C1=O` (centres undefined)?
GSTO1 inh: 50*; Fam108B counter: 0; LYPLA1 counter: -1; LYPLA2 counter: 0; PME-1 inh: 7; PAD4 inh: -27; GSTO1 confirm: 14

What do the screens show for `Cc1ccc(C2Nc3cccc4cccc(c34)N2)s1`?
GSTO1 inh: 44*; Fam108B counter: 29*; LYPLA1 counter: -8; LYPLA2 counter: 2; PME-1 inh: 12; PAD4 inh: -10; Fam108b confirm: 13; GSTO1 confirm: 11

What do the screens show for `Nc1scc2c(C(=O)N/N=C/c3ccc(Cl)cc3)nn(-c3ccccc3)c(=O)c12`?
GSTO1 inh: 45*; Fam108B counter: 15; LYPLA1 counter: -8; LYPLA2 counter: 1; PME-1 inh: 21; PAD4 inh: -2; GSTO1 confirm: 1

How did COc1cc(C(=S)N2CCCC2)cc(OC)c1O do in these assays?
GSTO1 inh: 1; Fam108B counter: 1; LYPLA1 counter: 1; LYPLA2 counter: -1; PME-1 inh: -1; PAD4 inh: -5

Results for COc1ccc(-c2nc(SCC(=O)NCc3ccco3)c(-c3ccccc3)[nH]2)cc1OC ?
GSTO1 inh: 7; Fam108B counter: 20*; LYPLA1 counter: -1; LYPLA2 counter: -5; PME-1 inh: 7; PAD4 inh: -5; Fam108b confirm: -3

What do the screens show for `COc1ccc(CNC(=O)c2noc(C(C)C)c2[N+](=O)[O-])cc1`?
GSTO1 inh: 23; Fam108B counter: 3; LYPLA1 counter: 2; LYPLA2 counter: 5; PME-1 inh: 3; PAD4 inh: -3

How did Cc1[nH][nH]c(=O)c1C(c1c(C)[nH][nH]c1=O)c1cn(Cc2ccc(Cl)c(Cl)c2)c2ccccc12 do in these assays?
GSTO1 inh: 66*; Fam108B counter: 9; LYPLA1 counter: 1; LYPLA2 counter: 8; PME-1 inh: 4; PAD4 inh: 33*; GSTO1 confirm: 56*; PAD4 confirm: -6

What do the screens show for `CCN(CC)S(=O)(=O)c1ccc(Nc2nc3ccccc3n3nnnc23)cc1`?
GSTO1 inh: -35; Fam108B counter: 26*; LYPLA1 counter: -20; LYPLA2 counter: -16; PME-1 inh: 10; PAD4 inh: -9; Fam108b confirm: 13

How did O=C1C(Nc2ccccc2)=C/C(=N/S(=O)(=O)c2cccs2)c2ccccc21 do in these assays?
GSTO1 inh: 84*; Fam108B counter: 36*; LYPLA1 counter: -4; LYPLA2 counter: 1; PME-1 inh: 32*; PAD4 inh: 63*; Fam108b confirm: 57*; GSTO1 confirm: 95*; PAD4 confirm: 58*

What do the screens show for `O=C(O)c1cccc(-c2ccc(/C=N/Nc3ccc([N+](=O)[O-])cc3)o2)c1`?
GSTO1 inh: 15; Fam108B counter: 23*; LYPLA1 counter: 10; LYPLA2 counter: 31*; PME-1 inh: 33*; PAD4 inh: -3; Fam108b confirm: 20*; LYPLA2 confirm: 27*

How did CC1CCC(NC(=O)COC(=O)CCC(=O)c2ccc(Cl)s2)CC1 (centres undefined) do in these assays?
GSTO1 inh: 12; Fam108B counter: 0; LYPLA1 counter: 3; LYPLA2 counter: 5; PME-1 inh: 5; PAD4 inh: -3

Results for O=C1CN(C(=O)NCCC(=O)NC2CCCCC2)c2ccccc2N1 ?
GSTO1 inh: 9; Fam108B counter: 2; LYPLA1 counter: 0; LYPLA2 counter: 2; PME-1 inh: -1; PAD4 inh: -2

Results for Cc1cc(C(=O)COC(=O)C(C)NC(N)=O)c(C)n1Cc1ccco1 (centres undefined) ?
GSTO1 inh: 19; Fam108B counter: 2; LYPLA1 counter: 0; LYPLA2 counter: 4; PME-1 inh: -9; PAD4 inh: -2
